Experimental data from PubChem BioAssay (NCI).
This is part of a sample that, as a whole, favours compounds with a hit. Of some 79,000 tested, about 15% had one in any assay. Unmarked numbers belong to inactive results. Activity calls are given as the source filed them. Rule as the data show it: active = growth inhibition above about 70%; inactive = the rest.

Columns and labels:
[1] = NCI Yeast Anticancer Drug Screen. Data for the rad50 strain (AID 155);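 also: 0% = growth of vehicle-only cultures of the same strain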; details: S. cerevisiae rad50 strain growth inhibition, stronger effect = higher value
Procedure, shortened: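 A DNA repair-deficient yeast mutant serves as the test organism; compound-induced growth inhibition is calculated against vehicle-treated cells.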

[2] = NCI Yeast Anticancer Drug Screen. Data for the mec2-1 strain (AID 157); details: S. cerevisiae mec2-1 strain, stronger effect = higher value
Procedure, shortened: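 Using mec2-1 yeast: add compound, measure growth, express inhibition versus vehicle-treated cultures.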

[3] = NCI Yeast Anticancer Drug Screen. Data for the sgs1 mgt1 strain (AID 161);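 also: 0% = growth of cultures given vehicle only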; details: S. cerevisiae sgs1 mgt1 strain, stronger effect = higher value
Procedure, shortened: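 This yeast growth screen uses a strain with defined DNA-repair lesions; compound-treated growth is compared with vehicle-treated growth.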

[4] = NCI Yeast Anticancer Drug Screen. Data for the cln2 rad14 strain (AID 165);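 also: 0% = growth equal to vehicle treated cultures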; details: S. cerevisiae cln2 rad14 strain, stronger effect = higher value
Procedure, shortened: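 Yeast strain cln2 rad14, bearing defects in cell cycle control and DNA repair, serves as the test system; values reflect growth inhibition compared with vehicle.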

[5] = NCI Yeast Anticancer Drug Screen. Data for the bub3 strain (AID 167); details: S. cerevisiae bub3 mutant strain, stronger effect = higher value
Procedure, shortened: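 Inhibition values come from growth of compound-treated mutant yeast normalised to vehicle-treated controls.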

[6] = NCI Yeast Anticancer Drug Screen. Data for the mlh1 rad18 strain (AID 175); details: S. cerevisiae mlh1 rad18 strain growth inhibition, stronger effect = higher value
Procedure, shortened: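 Steps: expose repair-defective yeast to compound; measure growth; express inhibition against vehicle-treated controls.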

[7] = at 5.0 µM (retest, dose inferred, filed as 0.5)
[8] = at 50.0 µM (retest, dose inferred, filed as 5.0)

## CC/C(=C/c1ccc(OC)cc1)[N+](=O)[O-]
[1]; [7]
  growth inhibition: 80% (active)
[1]; [8]
  growth inhibition: 99% (active)
[1]; at 50.0 µM
  growth inhibition: 99.2% (active)
[2]; [7]
  growth inhibition: 35%
[2]; [8]
  growth inhibition: 100% (active)
[2]; at 50.0 µM
  growth inhibition: 99.7% (active)
[3]; [7]
  growth inhibition: 46%
[3]; [8]
  growth inhibition: 99% (active)
[3]; at 50.0 µM
  growth inhibition: 99.5% (active)
[4]; [7]
  growth inhibition: 20%
[4]; [8]
  growth inhibition: 100% (active)
[4]; at 50.0 µM
  growth inhibition: 99% (active)
[5]; [7]
  growth inhibition: 49%
[5]; [8]
  growth inhibition: 99% (active)
[5]; at 50.0 µM
  growth inhibition: 99.3% (active)
[6]; [7]
  growth inhibition: 40%
[6]; [8]
  growth inhibition: 99% (active)
[6]; at 50.0 µM
  growth inhibition: 99.2% (active)

## C1=C(/C=C2\CCCc3c(-c4ccccc4)cc(-c4ccccc4)[o+]c32)CCC/C1=C\C1=C2OC(c3ccccc3)=CC(c3ccccc3)=C2CCC1
[1]; [7]
  growth inhibition: -11%
[1]; [8]
  growth inhibition: 14%
[1]; at 50.0 µM
  growth inhibition: 36.6%
[2]; [7]
  growth inhibition: 3%
[2]; [8]
  growth inhibition: 2%
[2]; at 50.0 µM
  growth inhibition: 52.8%
[3]; [7]
  growth inhibition: 4%
[3]; [8]
  growth inhibition: -8%
[3]; at 50.0 µM
  growth inhibition: 66.6%
[4]; [7]
  growth inhibition: 18%
[4]; [8]
  growth inhibition: 25%
[4]; at 50.0 µM
  growth inhibition: 40.9%
[5]; [7]
  growth inhibition: 10%
[5]; [8]
  growth inhibition: 30%
[5]; at 50.0 µM
  growth inhibition: 71.2% (active)
[6]; [7]
  growth inhibition: 3%
[6]; [8]
  growth inhibition: 35%
[6]; at 50.0 µM
  growth inhibition: 31.9%

## O=[n+]1c2ccccc2n([O-])c2ccccc21.[Cl][Cu][Cl]
[1]; [7]
  growth inhibition: 90% (active)
[1]; [8]
  growth inhibition: 98% (active)
[1]; at 50.0 µM
  growth inhibition: 99.1% (active)
[2]; [7]
  growth inhibition: 20%
[2]; [8]
  growth inhibition: 99% (active)
[2]; at 50.0 µM
  growth inhibition: 99% (active)
[3]; [7]
  growth inhibition: 36%
[3]; [8]
  growth inhibition: 98% (active)
[3]; at 50.0 µM
  growth inhibition: 99.2% (active)
[4]; [7]
  growth inhibition: 7%
[4]; [8]
  growth inhibition: 97% (active)
[4]; at 50.0 µM
  growth inhibition: 97.6% (active)
[5]; [7]
  growth inhibition: -3%
[5]; [8]
  growth inhibition: 98% (active)
[5]; at 50.0 µM
  growth inhibition: 97.7% (active)
[6]; [7]
  growth inhibition: 57%
[6]; [8]
  growth inhibition: 98% (active)
[6]; at 50.0 µM
  growth inhibition: 99% (active)

## COC(C)(C)[CH]([Hg][Cl])n1ccccc1=O (configuration not stated)
[1]; [7]
  growth inhibition: 99% (active)
[1]; [8]
  growth inhibition: 99% (active)
[1]; at 50.0 µM
  growth inhibition: 99.3% (active)
[2]; [7]
  growth inhibition: 99% (active)
[2]; [8]
  growth inhibition: 100% (active)
[2]; at 50.0 µM
  growth inhibition: 99.4% (active)
[3]; [7]
  growth inhibition: 99% (active)
[3]; [8]
  growth inhibition: 99% (active)
[3]; at 50.0 µM
  growth inhibition: 99.3% (active)
[4]; [7]
  growth inhibition: 98% (active)
[4]; [8]
  growth inhibition: 99% (active)
[4]; at 50.0 µM
  growth inhibition: 99.2% (active)
[5]; [7]
  growth inhibition: 99% (active)
[5]; [8]
  growth inhibition: 99% (active)
[5]; at 50.0 µM
  growth inhibition: 99.1% (active)
[6]; [7]
  growth inhibition: 98% (active)
[6]; [8]
  growth inhibition: 98% (active)
[6]; at 50.0 µM
  growth inhibition: 99.3% (active)

## CC(C)c1oc(=O)cc2c1C(O)C1OC(=O)C3(C)C(O)C4OC4C2(C)C13 (configuration not stated)
[1]; [7]
  growth inhibition: 8%
[1]; [8]
  growth inhibition: 65%
[1]; at 50.0 µM
  growth inhibition: 31.9%
[2]; [7]
  growth inhibition: 10%
[2]; [8]
  growth inhibition: 81% (active)
[2]; at 50.0 µM
  growth inhibition: -10.8%
[3]; [7]
  growth inhibition: 10%
[3]; [8]
  growth inhibition: 72% (active)
[3]; at 50.0 µM
  growth inhibition: 25.1%
[4]; [7]
  growth inhibition: 19%
[4]; [8]
  growth inhibition: 71% (active)
[4]; at 50.0 µM
  growth inhibition: 15.9%
[5]; [7]
  growth inhibition: 2%
[5]; [8]
  growth inhibition: 76% (active)
[5]; at 50.0 µM
  growth inhibition: 17.4%
[6]; [7]
  growth inhibition: 11%
[6]; [8]
  growth inhibition: 86% (active)
[6]; at 50.0 µM
  growth inhibition: 18.4%

## O=C1C(Cl)=C(Cl)C(=O)c2ccccc21
[1]; [7]
  growth inhibition: 99% (active)
[1]; [8]
  growth inhibition: 96% (active)
[1]; at 50.0 µM
  growth inhibition: 97.8% (active)
[2]; [7]
  growth inhibition: 55%
[2]; [8]
  growth inhibition: 98% (active)
[2]; at 50.0 µM
  growth inhibition: 97% (active)
[3]; [7]
  growth inhibition: 99% (active)
[3]; [8]
  growth inhibition: 97% (active)
[3]; at 50.0 µM
  growth inhibition: 98.2% (active)
[4]; [7]
  growth inhibition: 99% (active)
[4]; [8]
  growth inhibition: 95% (active)
[4]; at 50.0 µM
  growth inhibition: 96.6% (active)
[5]; [7]
  growth inhibition: 98% (active)
[5]; [8]
  growth inhibition: 96% (active)
[5]; at 50.0 µM
  growth inhibition: 97.5% (active)
[6]; [7]
  growth inhibition: 99% (active)
[6]; [8]
  growth inhibition: 96% (active)
[6]; at 50.0 µM
  growth inhibition: 98% (active)

## ClC(CN1CCCCC1)C(Cl)c1ccccc1 (configuration not stated)
[1]; [7]
  growth inhibition: 6%
[1]; [8]
  growth inhibition: 28%
[1]; at 50.0 µM
  growth inhibition: 46.6%
[2]; [7]
  growth inhibition: 2%
[2]; [8]
  growth inhibition: 21%
[2]; at 50.0 µM
  growth inhibition: 4.8%
[3]; [7]
  growth inhibition: 5%
[3]; [8]
  growth inhibition: 53%
[3]; at 50.0 µM
  growth inhibition: 62%
[4]; [7]
  growth inhibition: 7%
[4]; [8]
  growth inhibition: 37%
[4]; at 50.0 µM
  growth inhibition: 53%
[5]; [7]
  growth inhibition: 6%
[5]; [8]
  growth inhibition: 58%
[5]; at 50.0 µM
  growth inhibition: 51.9%
[6]; [7]
  growth inhibition: 16%
[6]; [8]
  growth inhibition: 57%
[6]; at 50.0 µM
  growth inhibition: 35.1%

## O=C1CCCC1Cl (configuration not stated)
[1]; [7]
  growth inhibition: -2%
[1]; [8]
  growth inhibition: 3%
[1]; at 50.0 µM
  growth inhibition: 39.8%
[2]; [7]
  growth inhibition: -2%
[2]; [8]
  growth inhibition: -3%
[2]; at 50.0 µM
  growth inhibition: 82.6% (active)
[3]; [7]
  growth inhibition: -4%
[3]; [8]
  growth inhibition: 0%
[3]; at 50.0 µM
  growth inhibition: 12.5%
[4]; [7]
  growth inhibition: -2%
[4]; [8]
  growth inhibition: -8%
[4]; at 50.0 µM
  growth inhibition: 81.9% (active)
[5]; [7]
  growth inhibition: 4%
[5]; [8]
  growth inhibition: -4%
[5]; at 50.0 µM
  growth inhibition: 99.3% (active)
[6]; [7]
  growth inhibition: -3%
[6]; [8]
  growth inhibition: 3%
[6]; at 50.0 µM
  growth inhibition: 56.9%

## O=C(O)C(CSC(c1ccccc1)c1ccccc1)NC(=O)C(c1ccccc1)c1ccccc1 (configuration not stated)
[1]; [7]
  growth inhibition: 6%
[1]; [8]
  growth inhibition: 86% (active)
[1]; at 50.0 µM
  growth inhibition: 52.5%
[2]; [7]
  growth inhibition: 11%
[2]; [8]
  growth inhibition: 89% (active)
[2]; at 50.0 µM
  growth inhibition: 83.3% (active)
[3]; [7]
  growth inhibition: 11%
[3]; [8]
  growth inhibition: 86% (active)
[3]; at 50.0 µM
  growth inhibition: 69.8%
[4]; [7]
  growth inhibition: 15%
[4]; [8]
  growth inhibition: 84% (active)
[4]; at 50.0 µM
  growth inhibition: 96.2% (active)
[5]; [7]
  growth inhibition: 8%
[5]; [8]
  growth inhibition: 64%
[5]; at 50.0 µM
  growth inhibition: 85.7% (active)
[6]; [7]
  growth inhibition: 9%
[6]; [8]
  growth inhibition: 88% (active)
[6]; at 50.0 µM
  growth inhibition: 97.1% (active)
